The record followed here is paper PMC12136788.

To fix the notation:
B1: chr14:23562722:23562723:-_ENSG00000100813_ENST00000605057|hu_mus|FALSE|FALSE (ssRNA)
RNA: GGGAGUUCUACAGUCCGACGAUCUGGCUCAUUUCCUCCCCGAUCUGUGAAUUUGGCUGGAAUGCAGCAUGGGGUGUUGAGUGUUUUUGUAAAUUUUCUAGCAUUAGAGCCCCUUUGAGCCGCUUGACCAGGGCACUCUUCUGCCAACAGAGGAUUGAGCAUCA
B2: 107524198_107526941_663_CDS_ENSMUSG00000028613_ENSMUST00000106731|mouse|control|control (ssRNA)
RNA: GGGAGUUCUACAGUCCGACGAUCGGGAUGAGGCGCGAGUAGUCCCGCUUCACCAGGUCUAUCCUCCGCACCUCGUGUCGGUUCGUGAAGAUCAGAGAUGGGCUCUUGCCGGCUACAGCUUUGCAGUUCUUGGUCAGUGUAUCCCAACAGAGGAUUGAGCAUCA
B3: chr11:72497679:72497680:+_ENSMUSG00000020794_ENSMUST00000021148|mus_mus|motif|central (ssRNA)
RNA: GGGAGUUCUACAGUCCGACGAUCUAUUGCUACAUCCAAUCCAAGAGAUGGGUGAAUCAUAGUACAAAAAGGACAAAGCACCGGGUGAUGACCCCUCCUCUGAAGUCAUCGUGAAAAACUCAAGUAAUUUACUAGUAUUUCAGUCAACAGAGGAUUGAGCAUCA
B4: chr10:35314101:35314102:-_ENSG00000108094_ENST00000537177|hu_mus|motif|central (ssRNA)
RNA: GGGAGUUCUACAGUCCGACGAUCUUCACCUGUACAGAGAUAAUGCAACCAUGUCAGCUUCCGUCCACUGAAAUGCUGGCGGUAAAACAAUUCAAACAUCUGUACACUUUUCUCUAGCUCUUGGGGAAUUGCAAAUGUAGAUGACAACAGAGGAUUGAGCAUCA
B5: chr19:60013232:60013233:-_ENSMUSG00000040022_ENSMUST00000171986|mus_hu|FALSE|FALSE (ssRNA)
RNA: GGGAGUUCUACAGUCCGACGAUCCUUAUCUUUUAACUUUGCAAAAGGAGAUCUGGUUUUGUCCUUCAUUGAUAAGUCAAACAUACUUGCGGUCAUAUUGUUCCUCAUAAACUGAAUAUUGACCUUUAUCUCACCCCUGUUUUUCAACAGAGGAUUGAGCAUCA
B6: chr2:203071830:203071831:-_ENSG00000116030_ENST00000392246|hu_hu|FALSE|FALSE (ssRNA)
RNA: GGGAGUUCUACAGUCCGACGAUCAGGGGACUGAGGCUUGAUCACCAAAAAUCAGCACAAUGAAAACAAACAAUAAUGAAUAAUGAGCACUAGAAUUCAAAUUACCAGAUGUUUCAAAGAGAUGGGGUGCCAGUUUUCAAUUCCCAACAGAGGAUUGAGCAUCA
B7: chr5:180275300:180275301:-_ENSG00000196670_ENST00000512132|hu_hu|FALSE|FALSE (ssRNA)
RNA: GGGAGUUCUACAGUCCGACGAUCUCAUCAUCACUGCCCCCUCCCAAACCAAUUACAUCAAGUUUAUACUUAAAGACCACUAAUAUUAAAUAAAUUUAUAUUCCCUGAAACCUAUCCUCCCUGAAUUUGCCUGUUGGAGGCCCUCAACAGAGGAUUGAGCAUCA
B8: chrX:153994619:153994620:+_ENSG00000130826_ENST00000369550|hu_mus|FALSE|FALSE (ssRNA)
RNA: GGGAGUUCUACAGUCCGACGAUCUCCAACAUACUCUUUGCCUGCACUCUGUUGUGAUUUCACCAAACGAGUGGCUCGUUCAAUGCACACAAUUAAACAACCAGUCACUUUGGGAUCUAGUGUGCCACUGUGGCCAGUCUUCUCCAACAGAGGAUUGAGCAUCA
B9: chr10:22825647:22825648:-_ENSG00000150867_ENST00000376573|hu_hu|FALSE|FALSE (ssRNA)
RNA: GGGAGUUCUACAGUCCGACGAUCUCAUCAUUAUUAUCUUCAUUAUUCUGAAUACUGUCUCACAUCUUUCAACUCCAAAAAAAAAAAAAAAAAAAAAAAACUGAUCCACAGUUUGUUGUGUGAUGCCAACACGGUGCCUGACAUCAACAGAGGAUUGAGCAUCA
B10: chr9:88635815:88635816:+_ENSG00000135040_ENST00000361671|hu_hu|FALSE|FALSE (ssRNA)
RNA: GGGAGUUCUACAGUCCGACGAUCUCCUCCUGCCAAUAACUUCAUAACCACAAAGUUGGGUUUGGCAACCUUUAAAAUUCUAUUAACCUCAUGGUCCGGGUUAGGAAUAUUUUCCAAUAUCAUUUUUGCCUGUUGAAAGUGCUUCAACAGAGGAUUGAGCAUCA
B11: chr2:203071915:203071916:-_ENSG00000116030_ENST00000392246|hu_hu|motif|central (ssRNA)
RNA: GGGAGUUCUACAGUCCGACGAUCCAAAGAGAUGGGGUGCCAGUUUUCAAUUCCGUUUUGAACACCACAUUACAAAAGAACGGUUUUUAAAAAUAAAAAAGGAUUGAGGGAAAAGAAAAAAAAUAAAAAGAAUAUCUAAACUGUCAACAGAGGAUUGAGCAUCA
B12: chr2:203071915:203071916:-_ENSG00000116030_ENST00000392246|hu_hu|FALSE|FALSE (ssRNA)
RNA: B11 RNA with G81U, G82A
B13: chr7:17500836:17500837:-_ENSMUSG00000019370_ENSMUST00000019514|mus_mus|FALSE|FALSE (ssRNA)
RNA: GGGAGUUCUACAGUCCGACGAUCUGAACUGAACACAAUAUUGCCCGGUUUGUUUGUUUGUUUAAAAAAAAAAAAAAAAAAGGAAAAACAAAAAACCAAAAUAAAACCCCGAAACAUUCCGCAAAGUCCACAGCCUCACGCCUACAACAGAGGAUUGAGCAUCA
B14: chr18:43482294:43482295:-_ENSMUSG00000024501_ENSMUST00000121805|mus_mus|FALSE|FALSE (ssRNA)
RNA: GGGAGUUCUACAGUCCGACGAUCUGACAGAGUUUUGCCUAGCAUUUGAGAGGCCCUGGACUCAAUUGUCCAGCUCUACAAAAUGAAAUAAACAGAAAUUCCCCACCUCAAAAAAAAAAAACAACAACAACAACAACAAAAAACCAACAGAGGAUUGAGCAUCA
B15: chr6:74304526:74304527:-_ENSG00000119899_ENST00000355773|hu_hu|motif|central (ssRNA)
RNA: GGGAGUUCUACAGUCCGACGAUCUAAUUAAGCAAAGGUAUCAGGAGGUCUGUUUCAGCUCAUUCCCUUUAGUAUGGCCCGGAAAAAUCAACAGAACUGUCCUACUUCAUGUUGCCCGACUAGCAGGCAGGUAUGUGAACCUAACAACAGAGGAUUGAGCAUCA
B16: 6859137_6859426_438_3pUTR_ENSG00000089693_ENST00000435120|human|control|control (ssRNA)
RNA: GGGAGUUCUACAGUCCGACGAUCGUCUGAAUCCCGAACAGUCCUCCGUGUCUCCCGGAUCCCGCCUGGUGCCGAGCGCAUCUCUGAUGUCUCUUGGUAGACCUUGGGGGCACCAUCACCCGUAUUGGAGUAGGAGAUGACAGUCAACAGAGGAUUGAGCAUCA
B17: chr18:35731670:35731671:+_ENSMUSG00000037236_ENSMUST00000166793|perfect_dup|motif|central (ssRNA)
RNA: GGGAGUUCUACAGUCCGACGAUCUGACCCUGUGAAUCCCUACCGAGAGAUGACUGCUGGAAUGACUUGGACAUUGUAGAACGGUCUCUUGUCUAUUUUAUAGAUCAAAAAAAAAAAAAAAAGUUUUAAAAGAUGGCCAAAAAGCAACAGAGGAUUGAGCAUCA
B18: chr1:39494564:39494565:+_ENSG00000168653_ENST00000372967|hu_hu|hu_hu_hu_mus_True|28_78 (ssRNA)
RNA: GGGAGUUCUACAGUCCGACGAUCAUGCAUUCGCCUCAUCGUUUUGUACCGAAGCAAACACUCUACGAAGUCAUCGAACUCUAUCUUGCACUCCUUUUUCGCCCGGGUAUAACCGAUCCCGUGUGCACACUCUAUCCACUCUUUCAACAGAGGAUUGAGCAUCA
B19: chr7:44244176:44244177:+_ENSG00000106636_ENST00000223369|hu_mus|hu_hu_hu_mus_False|48_48 (ssRNA)
RNA: GGGAGUUCUACAGUCCGACGAUCACUGUCGCUCCGGACGUAGACAUGGCAAAGAUACUCUUGUUCUUUGACAGAAGCUCUGCUGCCUUUCGAUGAGCGUUCCACAAUCAGUUGACUUGUAAAGGUCAUGAAUUCCUGCACACUCAACAGAGGAUUGAGCAUCA
B20: chr2:157388114:157388115:+_ENSMUSG00000067786_ENSMUST00000109526|mus_mus|motif|central (ssRNA)
RNA: GGGAGUUCUACAGUCCGACGAUCUUGGUGGAGGUGGUCCCUGUCUCCAGGAGCUUACAAUCUAGCUGGGGAGACACGGCGGAUGCACACUUAAACCAGUACAAUUAGCGACUACCACAAUAUUGACCACAACUGCUGCGUGAGCAACAGAGGAUUGAGCAUCA
B21: chr2:120842339:120842340:+_ENSMUSG00000023572_ENSMUST00000060455|mus_mus|motif|central (ssRNA)
RNA: GGGAGUUCUACAGUCCGACGAUCCUUAAGGACAGAGGCUGCCUUUCUAUCGAGCAAACACCCUGUCAAAGCUCCACUUCGGAAAGCAGACGUUAAAAAAACUUAAAAAAUAAAUAGGUAAAGCAGACACUGGAUCGUGGGUGUCAACAGAGGAUUGAGCAUCA
B22: chr1:185089287:185089288:-_ENSG00000121486_ENST00000367506|hu_hu|FALSE|FALSE (ssRNA)
RNA: GGGAGUUCUACAGUCCGACGAUCUGACUGGACAUGGCUUUCUGACUGUCCUCCAGUGUAGGUGGGGGUGCUGUACUUUAAAAGGAUAGAUUUAAACUGCAUCAGAGGUGCAUCUGUGCGUACACCCAUUGGGUCAAAAUGAGUCAACAGAGGAUUGAGCAUCA
B23: 104620154_104620274_4085_CDS_ENSMUSG00000074994_ENSMUST00000117237|mouse|control|control (ssRNA)
RNA: GGGAGUUCUACAGUCCGACGAUCACCUCCACUUUCAAUAUUUUCCUCAUCUGUAAAACCUUCUAUUGCAACUGUGUCCUGUCCUUUUGCCAACUGGUCUGAAGGAAGACUAUCAAGUUCGAUGGCUGUGGGGGAUUCUGUGGACAACAGAGGAUUGAGCAUCA
B24: 13689013_13692640_988_3pUTR_ENSMUSG00000022684_ENSMUST00000023365|mouse|control|control (ssRNA)
RNA: GGGAGUUCUACAGUCCGACGAUCCACUCCCAGGGCUCUCACACGCUCCAGCUCCGUGAGGAUGACCCUUCUGUGGCUACUGUUCUCUAUGGUAUAAGGUGCCCUGGAAAACUCUUCUUCUGUCAAAGUUAAAAGCAACCUUCCCAACAGAGGAUUGAGCAUCA
B25: 158551514_158564203_814_3pUTR_ENSG00000122335_ENST00000367104|human|control|control (ssRNA)
RNA: GGGAGUUCUACAGUCCGACGAUCCACCCUUCUGAGCAGCUAGACUCUGACUGCUUUCACUAAGAGCCAAAGAUGUAAAAUACUGGAUACACUCAUCUAGCUCUGUUUGAGGUAAGGAAGCCAGCAACUGUCUGAGCUCUUCUUCAACAGAGGAUUGAGCAUCA
B26: chr2:120842339:120842340:+_ENSMUSG00000023572_ENSMUST00000060455|mus_mus|FALSE|FALSE (ssRNA)
RNA: B21 RNA with G80U, G81A

Substitutions are numbered along the chain they refer to. Whole data set: some 24,000 sequences, median “enrichment r” near 0.99, cut for the highest 2% near 3.7. The entries come from a sample that favours the highest values as a whole.

This assay concerns the target T1, UNK ZnF1-3 (human, UniProt Q9C0B0 31-174).
T1 sequence: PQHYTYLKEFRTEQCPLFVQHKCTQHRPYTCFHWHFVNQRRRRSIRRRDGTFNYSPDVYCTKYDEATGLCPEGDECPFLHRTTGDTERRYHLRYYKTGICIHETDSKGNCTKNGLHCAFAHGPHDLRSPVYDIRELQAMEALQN
Description: nsRBNS (natural sequence RNA bind-n-seq); RBNS binding buffer (assumed for nsRBNS): 25 mM Tris pH 7.5, 150 mM KCl, 3 mM MgCl2, 0.01% Triton X-100, 500 ug/ml BSA, 20 U/ml SUPERase-In, 4 C; UNK is unkempt and MSI1 is Musashi-1; names of the RNAs are library labels; protein concentration not given here; high values mean tight binding.
On to B1, for which the binding signal was 0.906 enrichment R.
Take B2: the binding signal was found to be 0.464 enrichment R.
In the case of B3, the binding signal was found to be 0.978 enrichment R.
The figure for B4 is 0.886 enrichment R.
Molecule B5 registered a binding signal of 0.548 enrichment R.
In turn, B6 had a binding signal of 3.55 enrichment R.
Take B7: the binding signal is 3.55 enrichment R.
B8 registered a binding signal of 0.751 enrichment R.
The figure for B9 is 5.07 enrichment R; for B10 it is 1.04 enrichment R; for B11 it is 20.1 enrichment R.
B12 had a binding signal of 32.1 enrichment R.
With B13, the binding signal is 6.58 enrichment R.
With B14, the binding signal amounted to 3.06 enrichment R.
The molecule B15 yielded a binding signal of 0.917 enrichment R.
The result for B16 reads 0.67 enrichment R; that for B17, 3.64 enrichment R.
The result for B18 reads 0.645 enrichment R.
Molecule B19 gave a binding signal of 0.634 enrichment R.
Regarding B20, the binding signal turned out to be 1.28 enrichment R.
In turn, B21 registered a binding signal of 3.71 enrichment R.
B22 gave a binding signal of 0.951 enrichment R.
Consider B23, for which the binding signal turned out to be 0.848 enrichment R.
B24: the binding signal is 0.702 enrichment R.
On to B25, for which the binding signal came out at 0.91 enrichment R.
Take B26: the binding signal is 5.28 enrichment R.
